ELG1 genotoxic = genotoxicity induction in ELG1-luciferase HEK293T cells | 1.3% of 330,000 active | AID 504466 | Potency, µM (doses to about 46 µM), for the others: at the top dose activity change, positive = activation, usual class: activators | HEK293T ELG1-luciferase reporter, luminescence, 16 h; further: % of control where 0% means no effect; nearly all actives have a fitted effect of over 60% in size
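16 hr compound incubation (37 °C, 5% CO2) of HEK293T cells carrying luciferase-tagged ELG1; luciferase then measured by ONE-Glo luminescence after 30 min at RT.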
SMN2 splice enh = SMN2 splice variant enhancement. HEK293 SMN2-luciferase splicing reporter, luminescence, 30-36 h. Potency, µM (series often up to 46.1 µM), for inactives: top-dose activity change, positive = activation, actives largely listed as activators. 2.8% of 210,000 active; further: % of control where 0% means no effect; nearly all actives have a fitted effect of over 55% in size
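HEK293 cells carry an SMN2 […]–luciferase reporter in which exon 7 inclusion puts luciferase in frame. Cells were plated 10-12 h before compound addition, then incubated 30-36 h at 37C. ONE-Glo luminescence was read; sodium butyrate at 4.5 mM final served as control.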
NPC1 promoter act = NPC1 promoter activation. AID 485313. Huh7 NPC1 promoter luciferase reporter, 24 h. 2.4% of 320,000 active. Potency, µM (doses to about 9.22 µM), inactives show at the highest dose activation, hits mostly activators; further: % of control where 0% means no effect; nearly all actives have a fitted effect of over 60% in size
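Luminescence read-out of NPC1 promoter-driven luciferase in stably transfected Huh7 cells; compounds delivered in DMSO and left 24 h at 37C, 5% CO2, qHTS titration format.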
ELG1 repair inh = blocks ELG1-dependent DNA repair in HEK293T cells | 2.3% of 330,000 active | Potency, µM (highest dose often 46.1 µM), for the others: top-dose activity change, negative = inhibition, hits mostly inhibitors | AID 504467 | HEK293T ELG1-luciferase reporter, luminescence, 16 h; DNA damage induced by 5-fluorouridine; further: on the % scale 0 is the no-effect control and ±100 the full control effect; nearly all actives have a fitted effect of over 55% in size
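Overnight (16 hr) co-exposure of 2,000 cells/well to 5-fluorouridine and compound at 37 °C preceded detection. Luciferase was quantified via ONE-Glo luminescence; loss of signal denotes inhibition.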
Rab9 promoter act = Rab9 promoter activation; Huh7 Rab9 promoter-luciferase reporter, luminescence, 24 h; Potency, µM (top dose mostly 9.22 µM), for the others: at the highest dose activation, negative = inhibition, usual class: activators; 2.8% of 320,000 active; further: % of control where 0% means no effect; nearly all actives have a fitted effect of over 60% in size
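Quantitative HTS format; Huh7 Rab9-luciferase reporter cells (1500/well) receive compound 2 h post-plating, incubate 24 h at 37 °C, then get luciferase reagent for 10 min before luminescence reading.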
FLuc counter = firefly luciferase modulation, counter-screen for miR-21 project. P08659. purified FLuc, Km substrates, luminescence inhibition. Potency, µM (series often up to 57.5 µM), inactives show at the highest dose activity change, negative = inhibition, most hits filed as inhibitors. 6.9% of 360,000 active;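 further: plate controls were vehicle for no effect and reference inhibitor for full effect; nearly all actives have a fitted effect of over 55% in size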
Target sequence (P08659 whole entry, looked up): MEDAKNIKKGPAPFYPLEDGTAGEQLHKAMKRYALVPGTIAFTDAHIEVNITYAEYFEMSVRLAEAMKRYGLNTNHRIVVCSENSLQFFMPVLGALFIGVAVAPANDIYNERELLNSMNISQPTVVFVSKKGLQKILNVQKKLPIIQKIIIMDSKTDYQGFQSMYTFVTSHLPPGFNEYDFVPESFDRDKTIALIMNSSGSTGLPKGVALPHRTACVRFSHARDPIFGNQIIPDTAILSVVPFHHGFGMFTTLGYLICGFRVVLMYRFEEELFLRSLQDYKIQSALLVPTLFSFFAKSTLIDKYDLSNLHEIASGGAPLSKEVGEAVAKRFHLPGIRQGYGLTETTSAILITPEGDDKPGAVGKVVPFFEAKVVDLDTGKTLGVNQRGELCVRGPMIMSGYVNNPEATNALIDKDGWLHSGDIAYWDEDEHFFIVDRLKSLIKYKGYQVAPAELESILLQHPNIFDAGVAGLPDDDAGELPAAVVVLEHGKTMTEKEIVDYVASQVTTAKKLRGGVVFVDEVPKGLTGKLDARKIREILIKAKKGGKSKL
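Purified P. pyralis luciferase (10nM final) with 10uM D-luciferin and 10uM ATP (Km levels) in 50mM Tris acetate pH 7.5, 10mM Mg acetate, 0.01% Tween-20, 0.05% BSA; qHTS 6-point titration, ~60 µM downward; luminescence read.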
Starred values were filed as active, the others as inactive; ? = inconclusive; · = no result shown; [ ] = remark or other dose. In the library only some 9.2% were active in any assay of this set; here they are far more common. The call rests on the fitted dose curve; in most records, active means well fitted curve in the direction sought with a large enough effect; inconclusive means small, poorly fitted or top-dose-only effect, or another doubt; inactive means no such curve, though single readings can be large; an effect the other way counts as inactive or inconclusive. Potency means the concentration at half of the fitted maximal effect.

SMILES | ELG1 genotoxic | SMN2 splice enh | NPC1 promoter act | ELG1 repair inh | Rab9 promoter act | FLuc counter
O=C(Nc1nnc(C2CC2)s1)c1cccs1 | ? | · | 2.8µM* | ? | 3.2µM* | ?
CCCCN(C(=O)CSc1nnc(Nc2ccccc2)s1)c1c(N)n(CCC)c(=O)[nH]c1=O | 1% | · | -1% | -5% | 2% | 15µM*
CN(C)c1ccc(C(CNC(=O)COc2ccc(Cl)cc2)N2CCCC2)cc1 (stereo not given) | -7% | · | -2% | 8% | 10% | 2%
CC(C)(C)C(=O)Nc1ccc(C(=O)OC2CCCCC2)cc1 | ? | 35µM* | 1.4µM* | ? | 1.4µM* | 4.3µM*
COc1ccc(-c2nc(SCC(=O)NC3CCCC3)c(-c3ccc(F)cc3)[nH]2)cc1OC | · | 3% | · | · | · | ?
Cn1c(-c2ccc(F)cc2)cnc1SCC(=O)Nc1ccccc1N1CCOCC1 | 1.8µM* | 13µM* | 1.6µM* | ? | 1.3µM* | 0.95µM*
CCOc1ccc(/C=C2\SC(=S)N(C(C(=O)O)c3ccccc3)C2=O)cc1OC (stereo not given) | 2% | · | -1% | 0% | -11% | 19µM*
COc1ccc(C2=NOC(C(=O)N3CCN(C(=O)c4ccco4)CC3)C2)cc1OC (stereo not given) | 2% | · | -4% | ? | -4% | 0%
Cc1cccc(NC(=O)c2onc3c2CCCC3)n1 | 0.92µM* | · | 0.5µM* | ? | 0.4µM* | 0.76µM*
CCN1CCN(c2cc(C)c3cc(NC(=O)c4cccc(OC)c4)ccc3n2)CC1 | 12% | · | 16% | ? | 20% | 19µM*
CCOC(=O)c1[nH]c(C)c(C(=O)OC)c1C | 15% | · | 10% | ? | -1% | ?
COc1ccc(NC(=O)CN2C(=O)NC(c3ccccc3)(c3ccccc3)C2=O)cc1 | -3% | · | -3% | 1% | -2% | 21µM*
Cc1cc(/C=C(\C#N)C(=O)O)c(C)n1-c1ccc(Br)cc1 | 4% | · | -5% | -6% | 1% | 17µM*
Fc1ccc2nc(C3CCN(Cc4nc(CC5CC5)no4)CC3)[nH]c2c1 | -5% | · | -1% | ? | -2% | -3%
COc1cccc(C(=O)NCCc2csc(-c3ccc(Cl)cc3)n2)c1 | · | · | · | · | · | 21µM*
Cc1ccc(C(=O)COC(=O)c2cc(-c3ccc(Cl)cc3)nc3ccccc23)cc1 | · | 3% | · | · | · | -10%
Cc1ccc2nc(-c3cccc(NC(=O)CSc4ccc(Cl)cc4)c3)oc2c1 | · | ? | · | · | · | 1.7µM*
O=C(N/N=C/c1ccc(Br)s1)c1cccnc1 | -1% | -2% | -1% | 6% | 0% | -17%
S=C(Nc1ccc2c(c1)OCCO2)Nc1ccccc1Cl | ? | · | 19% | ? | 25% | 15µM*
Cc1ccc2nc(N3CCN(c4cccc(C(F)(F)F)c4)CC3)c3nnnn3c2c1 | · | · | · | · | · | -1%
c1ccc2c(c1)oc1c(Nc3ccc4c(c3)OCCO4)ncnc12 | 13% | 2.8µM* | ? | ? | 1.6µM* | 2.4µM*
NC(=O)c1sc(=S)n2c1[nH]c(=O)c1sccc12 | -5% | 25% | 0% | 5% | 2% | ?
O=C(c1ccc(F)cc1)c1cc2ccccc2o1 | ? | · | ? | ? | 22% | 11µM*
Oc1ccc(/C=N/NC(=S)Nc2cccnc2)c(O)c1 | ? | -92% | -2% | 16% | -18% | 21µM*
O=C(Nc1ccc(Cl)cc1)Nc1nnc(-c2ccncc2)s1 | -11% | -57% | -18% | 3.7µM* | -33% | -17%
SMILES | ELG1 genotoxic | SMN2 splice enh | NPC1 promoter act | ELG1 repair inh | Rab9 promoter act | FLuc counter
CC1=NN(Cc2ccccc2)C(=O)/C1=C\c1ccc(N(C)C)cc1 | 7% | 7% | 1% | 16% | -1% | 11µM*
COc1ccccc1-c1ccc(SCC(=O)NC2CCCC2)nn1 | 16% | · | -2% | ? | 1% | 0%
Cn1cccc1C(=O)OCc1ccc(F)cc1 | ? | · | -3% | 11% | 3% | ?
COc1ccccc1-c1nnc(SCC(=O)Nc2ccc3[nH]c(=O)[nH]c3c2)n1N | 1% | · | 1% | 23% | -5% | 3%
CC(=O)Nc1nc(-c2ccc3c(c2)OCO3)cs1 | 16% | · | 3.5µM* | ? | 2.2µM* | 9.5µM*
COc1ccc(C2C(=O)N(C3CCCCCC3)CC(=O)N2CCc2ccccc2)cc1 (stereo not given) | · | · | · | · | · | -8%
CC(=O)Nc1ccc(Nc2nc(-c3sc(C)nc3C)cs2)cc1 | -9% | · | -5% | ? | -1% | 21µM*
Fc1ccc(N/N=C/c2cccnc2)c(F)c1 | ? | 26% | ? | ? | ? | ?
COc1ccc2nc3oc(C(=O)N4CC(C)CC(C)C4)cc3cc2c1 (stereo not given) | 3% | · | -1% | ? | 12% | 21µM*
C=CCn1c(NCc2ccc(OC)cc2O)nc2ccccc21 | 13% | · | ? | ? | ? | 19µM*
Cc1ccc(-n2ccnc(SCC(=O)NC3CCCCC3)c2=O)cc1F | 0% | · | -7% | 2% | 0% | 5%
CN(C)c1ccc2c(c1)OC(N)=C(C#N)C2c1cccc(F)c1 (stereo not given) | ? | -24% | -7% | -9% | -26% | -8%
CN(C)c1ccc(C(CNC(=O)c2ccccc2Cl)N2CCCC2)cc1 (stereo not given) | · | · | · | · | · | 4%
COCCn1c(SCC(=O)N2CCCCCC2)nc2c([nH]c3ccccc32)c1=O | -2% | · | 6% | -17% | 3% | 5%
COC(=O)c1sc(NC(=O)/C=C/c2ccccc2Cl)nc1C | -16% | ? | 9% | 21% | -8% | -11%
Cc1ccc(C(=O)C=CNNC(=O)c2ccccc2)cc1 | -1% | · | 12% | ? | 9% | 24µM*
Cn1cccc1/C=C1\CC(C(C)(C)C)C/C(=C\c2cccn2C)C1=O (stereo not given) | -14% | -28% | -23% | ? | -19% | -1%
Cc1ccc(NC(=O)/C(C#N)=C/c2ccccc2Cl)cc1C | · | -7% | · | · | · | 11µM*
CCc1ccc(-c2nc(SCC(=O)N(C)C3CCS(=O)(=O)C3)n[nH]2)cc1 (stereo not given) | 14% | · | 13% | ? | 24% | ?
Nc1ccccc1-c1nc2ccccc2s1 | ? | ? | ? | ? | 4µM* | 11µM*
O=C(Nc1ccc2oc(-c3ccc4ccccc4c3)nc2c1)c1ccc(Cl)c(Cl)c1 | · | 3% | · | · | · | -7%
COc1ccc(OC)c(CCNC(=O)CCn2nc(C)c3c(C)n(-c4ccccc4)nc3c2=O)c1 | -3% | · | -3% | -21% | -2% | 0%
